These results are taken from paper PMC5700166.

Residue numbers refer to the chain shown, from its start.

Holding throughout (assay): protein-binding microarray (PBM); PBM: ~300 nM protein, 6 mM HEPES pH 7.8, 80 mM KCl, 0.5 mM EDTA, 0.5 mM EGTA, 6% glycerol, 35 ng/ul poly-dIdC, 1% milk, 1 h, room temperature; Ap Aiptasia and Nv Nematostella (sea anemones) / Co Capsaspora / Aq Amphimedon (sponge) / Dm Drosophila / Hu human; RHD is the Rel homology domain; high values mean tight binding
Holding throughout (settings): dsDNA, one strand shown

The target in experiment [1] is T1, GST-Ap-NF-kB RHD (Exaiptasia pallida (Aiptasia), UniProt A0A913YAJ5 2-422).
T1 sequence: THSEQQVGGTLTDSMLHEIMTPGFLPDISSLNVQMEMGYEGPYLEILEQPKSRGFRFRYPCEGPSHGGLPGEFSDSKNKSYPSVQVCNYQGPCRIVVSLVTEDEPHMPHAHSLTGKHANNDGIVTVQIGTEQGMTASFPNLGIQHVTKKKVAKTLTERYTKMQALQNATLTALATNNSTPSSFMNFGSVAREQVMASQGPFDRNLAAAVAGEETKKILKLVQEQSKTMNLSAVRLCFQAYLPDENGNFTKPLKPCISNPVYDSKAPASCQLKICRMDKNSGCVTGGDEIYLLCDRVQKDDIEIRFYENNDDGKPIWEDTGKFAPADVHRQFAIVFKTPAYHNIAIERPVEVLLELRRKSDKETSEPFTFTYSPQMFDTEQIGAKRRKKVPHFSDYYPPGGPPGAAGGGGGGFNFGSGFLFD

Experiment [2] addresses T2, GST-Nv-NF-kB (Cys allele) (Nematostella vectensis, UniProt E5G601 2-411).
T2 sequence: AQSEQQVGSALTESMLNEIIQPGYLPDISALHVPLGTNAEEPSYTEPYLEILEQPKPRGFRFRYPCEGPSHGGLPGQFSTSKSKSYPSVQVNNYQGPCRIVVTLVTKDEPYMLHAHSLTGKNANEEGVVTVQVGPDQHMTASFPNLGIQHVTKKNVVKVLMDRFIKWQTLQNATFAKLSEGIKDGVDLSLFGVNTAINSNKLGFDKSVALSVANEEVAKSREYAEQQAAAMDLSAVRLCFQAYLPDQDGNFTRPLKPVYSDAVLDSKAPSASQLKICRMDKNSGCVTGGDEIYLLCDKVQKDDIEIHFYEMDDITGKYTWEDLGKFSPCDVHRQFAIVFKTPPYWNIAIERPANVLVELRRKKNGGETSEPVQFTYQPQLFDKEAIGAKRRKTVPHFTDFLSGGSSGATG

Experiment [3] concerns the target T3, GST-Nv-NF-kB (Ser allele) (Nematostella vectensis, UniProt A7UNT2 2-411).
T3 sequence: T2 sequence with Q21R, C66S, S207N, E215Q, V217A, E225K, A268E, D399E

For experiment [4], the target named is T4, GST-Co-NF-kB (Capsaspora owczarzaki, UniProt F1ARL5 200-546).
T4 sequence: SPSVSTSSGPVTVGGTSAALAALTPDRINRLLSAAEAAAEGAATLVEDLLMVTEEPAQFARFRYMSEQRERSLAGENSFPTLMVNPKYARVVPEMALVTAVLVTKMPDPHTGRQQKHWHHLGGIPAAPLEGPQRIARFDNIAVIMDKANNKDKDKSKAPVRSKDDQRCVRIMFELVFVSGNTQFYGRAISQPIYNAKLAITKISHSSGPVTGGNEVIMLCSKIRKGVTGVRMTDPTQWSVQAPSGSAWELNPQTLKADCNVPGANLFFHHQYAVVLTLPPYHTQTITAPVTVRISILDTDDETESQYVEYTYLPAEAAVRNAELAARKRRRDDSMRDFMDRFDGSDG

Experiment [5] has as its target T5, GST-Dm-Relish (Drosophila melanogaster, UniProt Q94527 99-473).
T5 sequence: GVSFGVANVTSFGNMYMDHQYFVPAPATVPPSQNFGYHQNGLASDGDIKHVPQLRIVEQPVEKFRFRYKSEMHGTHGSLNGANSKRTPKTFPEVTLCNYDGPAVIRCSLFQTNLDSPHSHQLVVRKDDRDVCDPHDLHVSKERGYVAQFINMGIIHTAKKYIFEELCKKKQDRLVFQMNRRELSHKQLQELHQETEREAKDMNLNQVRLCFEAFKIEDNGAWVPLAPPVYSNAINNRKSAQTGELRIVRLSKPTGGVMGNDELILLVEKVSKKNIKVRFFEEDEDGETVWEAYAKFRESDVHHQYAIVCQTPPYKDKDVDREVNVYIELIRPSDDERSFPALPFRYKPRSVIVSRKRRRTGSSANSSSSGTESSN

The target in experiment [6] is T6, GST-Aq-NF-kB (Amphimedon queenslandica, UniProt A9Y5G7 2-389).
T6 sequence: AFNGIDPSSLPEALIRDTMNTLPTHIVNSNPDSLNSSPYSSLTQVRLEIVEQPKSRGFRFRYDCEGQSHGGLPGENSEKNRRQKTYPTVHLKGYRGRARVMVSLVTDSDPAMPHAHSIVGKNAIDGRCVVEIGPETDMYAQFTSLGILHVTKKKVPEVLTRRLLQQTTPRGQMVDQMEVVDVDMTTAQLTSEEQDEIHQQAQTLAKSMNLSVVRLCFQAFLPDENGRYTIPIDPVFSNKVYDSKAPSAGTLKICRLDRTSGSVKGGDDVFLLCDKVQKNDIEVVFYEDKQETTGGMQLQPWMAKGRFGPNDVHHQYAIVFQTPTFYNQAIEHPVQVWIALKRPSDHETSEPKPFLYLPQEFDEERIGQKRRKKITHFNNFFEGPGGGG

In experiment [7] the target is GST-Hu-p50 (Homo sapiens, UniProt P19838 7-356).
GST-Hu-p50, sequence (P19838 7-356): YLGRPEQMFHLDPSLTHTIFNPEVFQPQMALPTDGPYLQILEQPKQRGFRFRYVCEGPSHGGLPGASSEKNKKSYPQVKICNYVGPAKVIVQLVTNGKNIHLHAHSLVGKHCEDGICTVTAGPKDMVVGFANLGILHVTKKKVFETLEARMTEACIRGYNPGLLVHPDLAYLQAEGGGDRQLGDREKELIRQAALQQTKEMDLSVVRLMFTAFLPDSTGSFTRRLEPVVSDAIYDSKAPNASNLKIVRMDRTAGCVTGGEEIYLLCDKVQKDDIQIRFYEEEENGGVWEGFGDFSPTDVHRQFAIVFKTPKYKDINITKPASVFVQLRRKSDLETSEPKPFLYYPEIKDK

As to “CCGATTAACATCAGGGGGGTTTATGATGTTAATCGGGTCTTGATTCGCTTGACGCTGCTG”, the binding signal in experiment [1] turned out to be 7.17 z-score; in experiment [2] it was 5.54 z-score; in experiment [3], 6.69 z-score; in experiment [4], 4.39 z-score; in experiment [5], 8.97 z-score; in experiment [6], 6.15 z-score. In experiment [7], the binding signal was determined as 6.31 z-score.
Turning to “CCGATTAACATCAGCATCCCCCCTGATGTTAATCGGGTCTTGATTCGCTTGACGCTGCTG”, the binding signal in experiment [1] was determined as 5.21 z-score; in experiment [2], 4.99 z-score; in experiment [3], 4.67 z-score; in experiment [4], 4.85 z-score; in experiment [5] it was 4.52 z-score; in experiment [6], 4.67 z-score. This sequence displayed a binding signal in experiment [7] of 5.05 z-score.
On to “CCGATTAACATCAGTTTCCCCCATGATGTTAATCGGGTCTTGATTCGCTTGACGCTGCTG”, for which the binding signal in experiment [1] was found to be 6.91 z-score; in experiment [2], 6.51 z-score; in experiment [3], 8.2 z-score; in experiment [4], 10.6 z-score; in experiment [5], 2.94 z-score; in experiment [6], 5.09 z-score. For the same sequence, in experiment [7], the binding signal is 6.77 z-score.
For the sequence “CCGATTAACATCAGGGACGTCCCTGATGTTAATCGGGTCTTGATTCGCTTGACGCTGCTG”, the binding signal in experiment [1] is 7.37 z-score; in experiment [2], 7.13 z-score; in experiment [3], 4.26 z-score; in experiment [4], 1.08 z-score; in experiment [5] it was 6.25 z-score; in experiment [6] it was 8.52 z-score. Also, the binding signal in experiment [7] is 4.54 z-score.
Take “CCGATTAACATCAGGGAATAACCTGATGTTAATCGGGTCTTGATTCGCTTGACGCTGCTG”: the binding signal was 4.4 z-score in experiment [1]; 6.79 z-score in experiment [2]; 6.75 z-score in experiment [3]; 2.13 z-score in experiment [4]; 8.23 z-score in experiment [5]; 7.2 z-score in experiment [6]. Besides, the binding signal in experiment [7] is 5.21 z-score.
Turning to “CCGATTAACATCACATCCCCCCCTGATGTTAATCGGGTCTTGATTCGCTTGACGCTGCTG”, the binding signal amounted to 6.1 z-score in experiment [1]; 4.66 z-score in experiment [2]; 4.88 z-score in experiment [3]; 6.54 z-score in experiment [4]; 4.53 z-score in experiment [5]; 4.42 z-score in experiment [6]. In addition, the binding signal in experiment [7] amounted to 4.32 z-score.
As to “CCGATTAACATCACAACTCCCCCTGATGTTAATCGGGTCTTGATTCGCTTGACGCTGCTG”, the binding signal in experiment [1] is 5.84 z-score; in experiment [2], 4.69 z-score; in experiment [3], 5.89 z-score; in experiment [4], 6.16 z-score; in experiment [5] it was 3.67 z-score; in experiment [6], 5.15 z-score. The same sequence gave a binding signal in experiment [7] of 5.55 z-score.
Take “CCGATTAACATCACGGGGGAATATGATGTTAATCGGGTCTTGATTCGCTTGACGCTGCTG”: the binding signal in experiment [1] was determined as 8.53 z-score; in experiment [2] it was 7.14 z-score; in experiment [3], 7.03 z-score; in experiment [4] it was 10.6 z-score; in experiment [5], 4.66 z-score; in experiment [6], 5.84 z-score. This sequence also yielded a binding signal in experiment [7] of 6.21 z-score.
On to “CCGATTAACATCAAGAACCCCCTTGATGTTAATCGGGTCTTGATTCGCTTGACGCTGCTG”, for which the binding signal in experiment [1] worked out at 7.4 z-score; in experiment [2], 6.12 z-score; in experiment [3], 7.11 z-score; in experiment [4], 1.5 z-score; in experiment [5] it was 8.56 z-score; in experiment [6], 6.48 z-score. The binding signal in experiment [7] is 6.86 z-score.
With “CCGATTAACATCAAAGTCCCCCGTGATGTTAATCGGGTCTTGATTCGCTTGACGCTGCTG”, the binding signal in experiment [1] was determined as 6.78 z-score; in experiment [2], 5.8 z-score; in experiment [3] it was 6.12 z-score; in experiment [4] it was 6.7 z-score; in experiment [5], 7.35 z-score; in experiment [6], 5.87 z-score. Besides, in experiment [7], the binding signal is 5.37 z-score.
Consider “CCGATTAACATCAGAATTTTCCCTGATGTTAATCGGGTCTTGATTCGCTTGACGCTGCTG”, for which the binding signal amounted to 4.45 z-score in experiment [1]; 7.42 z-score in experiment [2]; 7.41 z-score in experiment [3]; 5.08 z-score in experiment [4]; 2.3 z-score in experiment [5]; 6.44 z-score in experiment [6]. Further, in experiment [7], the binding signal is 5.01 z-score.
With “CCGATTAACATCAGGGACTACCCTGATGTTAATCGGGTCTTGATTCGCTTGACGCTGCTG”, the binding signal in experiment [1] was found to be 6.16 z-score; in experiment [2], 5.24 z-score; in experiment [3] it was 4.07 z-score; in experiment [4], 1.8 z-score; in experiment [5], 7.1 z-score; in experiment [6], 7.57 z-score. For the same sequence, in experiment [7], the binding signal amounted to 4.13 z-score.
Take “CCGATTAACATCAGGGGACCACCTGATGTTAATCGGGTCTTGATTCGCTTGACGCTGCTG”: the binding signal was 4.71 z-score in experiment [1]; 3.46 z-score in experiment [2]; 2.99 z-score in experiment [3]; 2.22 z-score in experiment [4]; 6.1 z-score in experiment [5]; 4.66 z-score in experiment [6]. The same sequence had a binding signal in experiment [7] of 3.71 z-score.
